24 molecules from PubChem BioAssay (NCATS) can be followed below.

The target in experiment [1] is Calcium and integrin-binding protein 1 (Homo sapiens) (UniProt Q99828). Put plainly: Primary qHTS for Identification of Calcium Integrin Binding Protein 1 (CIB1) Competitor (AID 1508620).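 Also: GST tagged CIB1 binding a fluorescein labelled alphaIIb integrin peptide tracer; top concentration of the series differs between compounds; % is scaled to controls: 0 for no effect and ±100 for the full control effect.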 The method in brief:
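Fluorescence polarization competition: GST-tagged CIB1 (1 uM final) preincubated with compound 15 min at room temperature, then FITC-labelled alphaIIb peptide (100 nM final) added. After 15 min at room temperature, polarization read at Ex 480/Em 540.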
(In general: Quantitative high-throughput screening tests each substance at several concentrations.)

The target in experiment [2] is Cytochrome P450 2D6 (Homo sapiens) (UniProt P10635). Put plainly: Cytochrome P450 family 2 subfamily D member 6 (CYP2D6) small molecule antagonists: luciferase biochemical (cell-free) qHTS assay (AID 1645840; active = well fitted curve in the direction sought with a large enough effect in the repeat runs; an effect the other way counts as inactive or inconclusive; also: nearly all actives have a fitted effect of over 55% in size; also: potency is read from the fitted curve at half-maximal effect; as to activity change, negative = inhibition: % is scaled to controls: 0 for no effect and ±100 for the full control effect). The method in brief: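 P450-Glo luminescent screen: recombinant CYP2D6 enzyme–proluciferin substrate mix preincubated with compound 10 min at room temperature, then NADPH regeneration added for 1 h at room temperature. Detection reagent added for 20 min; luciferin light read as relative luminescence units.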

Experiment [3] in a line: Primary qHTS for inhibitors of nuclear receptor binding SET domain protein 2 (NSD2) in an RCH-ACV wild type WT cells (2C) (AID 1645877). Also: nearly all actives have a fitted effect of over 70% in size. Also: potency is read from the fitted curve at half-maximal effect.
Experiment [4] addresses Cytochrome P450 2C9 (Homo sapiens) (UniProt P11712). Put plainly: Cytochrome P450 family 2 subfamily C member 9 (CYP2C9) small molecule antagonists: luciferase biochemical (cell-free) qHTS assay (AID 1645842; active = well fitted curve in the direction sought with a large enough effect in the repeat runs; an effect the other way counts as inactive or inconclusive; also: nearly all actives have a fitted effect of over 55% in size; also: potency is read from the fitted curve at half-maximal effect; as to activity change, negative = inhibition: % is scaled to controls: 0 for no effect and ±100 for the full control effect). The method in brief:
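Luminescence, after 20 min with luciferin detection reagent, reflected CYP2C9 turnover during a 1 h NADPH-driven reaction at 37C. Enzyme-substrate mix contained 0.4% bovine serum albumin and was preincubated with compound 10 min at room temperature.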

Experiment [5] in a line: Primary qHTS for inhibitors of nuclear receptor binding SET domain protein 2 (NSD2) in an isogenic RCH-ACV NSD2 p.E1099K mutant (9B) (AID 1645876). Also: nearly all actives have a fitted effect of over 70% in size. Also: potency is read from the fitted curve at half-maximal effect. As to activity change, negative = viability loss: % is scaled to controls: 0 for no effect and ±100 for the full control effect.
Experiment [6] addresses Catechol O-methyltransferase (Homo sapiens) (UniProt P21964). Put plainly: Confirmatory Screen for Target Class Profiling of Small Molecule Inhibitors of Methyltransferases (AID 1745852; calls by dose curve; also: potency is read from the fitted curve at half-maximal effect). The conditions noted are these: MTase-Glo luminescence, SAH detection, recombinant enzyme; measured here: COMT max response; stronger effect = lower value.
In experiment [7] the target is Guanidinoacetate N-methyltransferase (Homo sapiens) (UniProt Q14353). The description is as above. The conditions noted are these: MTase-Glo luminescence, SAH detection, recombinant enzyme; activity change, negative = inhibition: at 57.3 µM (top of the series) unless noted.
In experiment [8] the target is Nicotinamide N-methyltransferase (Homo sapiens) (UniProt P40261). The experiment is described as above. The conditions noted are these: MTase-Glo luminescence, SAH detection, recombinant enzyme; measured here: NNMT max response; stronger effect = lower value.
Experiment [9] addresses Phenylethanolamine N-methyltransferase (Homo sapiens) (UniProt P11086). The experiment is described as above. Conditions: MTase-Glo luminescence, SAH detection, recombinant enzyme; measured here: PNMT max response; stronger effect = lower value.
Experiment [10] has as its target Cytochrome P450 3A4 (Homo sapiens) (UniProt P08684). Put plainly: Cytochrome P450 family 3 subfamily A member 4 (CYP3A4) small molecule antagonists: luciferase qHTS assay (AID 1645841; active = well fitted curve in the direction sought with a large enough effect in the repeat runs; an effect the other way counts as inactive or inconclusive; also: potency is read from the fitted curve at half-maximal effect; nearly all actives have a fitted effect of over 45% in size). The method in brief: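 P450-Glo CYP3A4 enzyme with proluciferin substrate preincubated 10 min with compound at room temperature, then NADPH regeneration 1 h. Luciferin detection reagent added for 20 min; luminescence recorded. Ketoconazole positive control.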

Inconclusive results are not listed. Calls of active or inactive are those of the source. Unless noted, calls follow the shape of the dose curve; as a rule, active = well fitted curve in the direction sought with a large enough effect; inconclusive = small, poorly fitted or top-dose-only effect, or another doubt; inactive = no such curve, though single readings can be large; an effect the other way counts as inactive or inconclusive.

Chain of Phenylethanolamine N-methyltransferase (Homo sapiens) (P11086 whole entry, looked up): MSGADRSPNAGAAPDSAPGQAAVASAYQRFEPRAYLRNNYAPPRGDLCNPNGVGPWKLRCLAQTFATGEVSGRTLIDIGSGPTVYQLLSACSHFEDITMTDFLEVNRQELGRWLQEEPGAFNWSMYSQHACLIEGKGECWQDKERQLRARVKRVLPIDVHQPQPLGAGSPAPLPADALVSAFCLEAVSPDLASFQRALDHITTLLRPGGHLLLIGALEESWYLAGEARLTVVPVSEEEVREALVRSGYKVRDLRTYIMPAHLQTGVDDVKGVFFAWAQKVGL
Chain of Catechol O-methyltransferase (Homo sapiens) (P21964 whole entry, looked up): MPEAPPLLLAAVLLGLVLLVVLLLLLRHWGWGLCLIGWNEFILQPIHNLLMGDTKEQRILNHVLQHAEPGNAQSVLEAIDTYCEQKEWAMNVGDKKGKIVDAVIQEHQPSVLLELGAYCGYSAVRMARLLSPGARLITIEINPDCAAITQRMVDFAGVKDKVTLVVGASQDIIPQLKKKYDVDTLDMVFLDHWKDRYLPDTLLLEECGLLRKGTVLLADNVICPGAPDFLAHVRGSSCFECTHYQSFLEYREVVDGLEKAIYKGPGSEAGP
Chain of Cytochrome P450 2C9 (Homo sapiens) (P11712 whole entry, looked up): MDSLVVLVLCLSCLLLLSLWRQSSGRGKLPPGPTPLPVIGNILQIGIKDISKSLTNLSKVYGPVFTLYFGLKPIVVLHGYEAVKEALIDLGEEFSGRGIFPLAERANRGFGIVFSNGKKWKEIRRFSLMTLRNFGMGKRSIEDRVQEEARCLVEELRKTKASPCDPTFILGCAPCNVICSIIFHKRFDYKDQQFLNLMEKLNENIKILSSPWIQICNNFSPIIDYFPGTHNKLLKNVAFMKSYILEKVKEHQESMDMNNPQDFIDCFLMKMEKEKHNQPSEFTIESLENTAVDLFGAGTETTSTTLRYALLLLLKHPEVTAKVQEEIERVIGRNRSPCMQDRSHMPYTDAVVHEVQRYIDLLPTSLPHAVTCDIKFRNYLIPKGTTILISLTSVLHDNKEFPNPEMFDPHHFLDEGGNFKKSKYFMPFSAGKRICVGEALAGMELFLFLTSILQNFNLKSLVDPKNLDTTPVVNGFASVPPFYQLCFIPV
Chain of Nicotinamide N-methyltransferase (Homo sapiens) (P40261 whole entry, looked up): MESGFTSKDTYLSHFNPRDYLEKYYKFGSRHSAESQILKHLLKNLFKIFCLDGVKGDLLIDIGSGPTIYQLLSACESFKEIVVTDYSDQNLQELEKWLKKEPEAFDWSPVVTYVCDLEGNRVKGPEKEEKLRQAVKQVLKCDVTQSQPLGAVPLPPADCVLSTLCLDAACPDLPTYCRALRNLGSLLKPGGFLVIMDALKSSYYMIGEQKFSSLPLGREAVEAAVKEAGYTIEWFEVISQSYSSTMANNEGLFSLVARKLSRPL
Chain of Calcium and integrin-binding protein 1 (Homo sapiens) (Q99828 whole entry, looked up): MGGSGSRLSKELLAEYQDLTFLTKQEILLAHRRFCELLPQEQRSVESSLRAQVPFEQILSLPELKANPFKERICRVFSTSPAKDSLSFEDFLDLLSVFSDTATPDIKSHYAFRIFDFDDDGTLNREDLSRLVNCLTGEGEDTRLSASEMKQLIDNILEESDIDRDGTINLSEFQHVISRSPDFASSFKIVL
Chain of Cytochrome P450 2D6 (Homo sapiens) (P10635 whole entry, looked up): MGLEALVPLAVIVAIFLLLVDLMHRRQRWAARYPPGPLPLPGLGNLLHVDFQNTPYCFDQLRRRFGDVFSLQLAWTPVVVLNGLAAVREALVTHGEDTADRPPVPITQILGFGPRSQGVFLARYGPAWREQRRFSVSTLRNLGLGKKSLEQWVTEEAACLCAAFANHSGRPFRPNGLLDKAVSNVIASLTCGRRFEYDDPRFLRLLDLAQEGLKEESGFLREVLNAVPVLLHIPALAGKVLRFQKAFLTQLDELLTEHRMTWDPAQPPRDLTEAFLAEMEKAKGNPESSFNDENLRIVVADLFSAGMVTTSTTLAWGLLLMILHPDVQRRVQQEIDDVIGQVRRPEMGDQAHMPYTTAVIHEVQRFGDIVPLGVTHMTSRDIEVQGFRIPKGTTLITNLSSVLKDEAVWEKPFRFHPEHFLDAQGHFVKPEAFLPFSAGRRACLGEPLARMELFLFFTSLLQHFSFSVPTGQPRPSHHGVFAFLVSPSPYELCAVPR
Chain of Cytochrome P450 3A4 (Homo sapiens) (P08684 whole entry, looked up): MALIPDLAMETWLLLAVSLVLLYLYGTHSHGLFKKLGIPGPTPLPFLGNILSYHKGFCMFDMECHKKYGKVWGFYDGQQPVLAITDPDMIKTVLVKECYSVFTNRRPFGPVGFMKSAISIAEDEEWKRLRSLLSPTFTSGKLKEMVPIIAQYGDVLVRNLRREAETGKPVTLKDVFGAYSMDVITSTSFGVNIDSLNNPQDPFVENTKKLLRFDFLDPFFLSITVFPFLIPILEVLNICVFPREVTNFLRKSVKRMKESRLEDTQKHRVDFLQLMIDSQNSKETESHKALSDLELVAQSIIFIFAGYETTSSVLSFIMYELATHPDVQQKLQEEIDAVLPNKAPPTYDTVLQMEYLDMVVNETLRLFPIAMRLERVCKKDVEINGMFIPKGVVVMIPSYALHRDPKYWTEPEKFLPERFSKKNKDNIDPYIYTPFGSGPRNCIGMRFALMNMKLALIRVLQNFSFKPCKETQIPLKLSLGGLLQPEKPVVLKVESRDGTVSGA

`Cc1ccc(Nc2nnc(-c3ccc([N+](=O)[O-])cc3)o2)cc1Cl`: the Potency entry in [1], in experiment [2] and in [3] was “inactive” in each case.

Take `COc1ccc(NC(=O)c2ccc(-c3ccc(C(N)=O)cc3C)cc2)cc1N1CCN(C)CC1`: the Potency entry in [1], in [2] and in experiment [4] was “inactive” throughout. In [3], the Potency is 14.5 µM (active).

For the molecule `COC(=O)[C@H](Cc1cccc(C(=N)N)c1)[C@@H](C)NC(=O)c1ccc(-c2cc[n+]([O-])cc2)cc1`, the Potency entry in experiment [1], in experiment [2], in [4], in experiment [5] and in experiment [3] was “inactive” in each case. Besides, the activity is -6.84% in [6], 1.87% in experiment [8] and -2.03% in experiment [9]. Further, the activity change, negative = inhibition in experiment [7] came out at 0%.

`O=C(/C=C/C=C/c1ccc2c(c1)OCO2)N1CCCCC1`: the Potency result in [1] is “inactive”. The Potency in experiment [4] is 10.7 µM (active).

Consider `Cc1ccc(-c2c(-c3nn(C)c4ncnc(N5CCC(N6CCCCC6)C5)c34)cnn2C)cc1` (configuration not stated), for which the Potency entry in [1], in experiment [5] and in experiment [3] was “inactive” in each case. For the same molecule, the Potency in experiment [10] was 120 nM (active); in experiment [4], 19 µM (active).

Regarding `COc1ccccc1CN[C@H]1CCCN[C@H]1c1ccccc1`, the Potency entry in experiment [1], in [4] and in experiment [5] was “inactive” throughout. Besides, the Potency in experiment [2] was 1.07 µM (active). The activity was 0.295% in [6], -6.63% in experiment [8] and -0.84% in [9]. The activity change, negative = inhibition in [7] is 7.32%.

Regarding `C[C@@H](c1ccccc1)N(C(N)=NC#N)c1cccc2ncccc12`, the Potency entry in experiment [1], in [2], in [5] and in [3] was “inactive” throughout. Moreover, the Potency in [4] was 10.7 µM (active).

For the molecule `O=C(O)Cn1nnc(-c2ccc(CN(CCCCOc3ccc(CN4CCCC4)cc3)CCc3ccccc3)cc2)n1`, the Potency result in experiment [1], in experiment [5] and in experiment [3] was “inactive” each time. Besides, in experiment [2], the Potency was 12 µM (active). Besides, the activity in experiment [6] is -3.03%; in experiment [8], -1.13%; in experiment [9], 0.559%. For the same molecule, in experiment [7], the activity change, negative = inhibition came out at 0%.

`CCC(CC)CC1(C(=O)Nc2ccccc2SC(=O)C(C)C)CCCCC1`: the Potency result in experiment [1], in experiment [2], in [5] and in experiment [3] was “inactive” in each case. Also, the Potency in [4] is 1.9 µM (active).

On to `O=C(COCC(=O)N1CCN(C(c2ccccc2)c2ccccc2)CC1)Nc1ccc(Cl)cc1C(=O)O`, for which the Potency entry in [1], in experiment [2], in [5] and in [3] was “inactive” each time. Besides, the activity in experiment [6] is -5.29%; in experiment [8] it was -44.4%; in [9] it was -8.81%. The activity change, negative = inhibition in experiment [7] was -4.07%.

Take `Nc1ncnc2c1ncn2[C@H]1O[C@@H](C(=O)N2CCN(CC(=O)Nc3cccc4c3CNC4=O)CC2)[C@H](O)[C@@H]1O`: the Potency result in [1], in experiment [2], in experiment [4], in experiment [5] and in experiment [3] was “inactive” throughout. Moreover, the activity in experiment [6] was -12.8%; in [8], -14.5%; in [9] it was -35.1%. Also, the Potency in experiment [7] was 21.5 µM (active).

For the molecule `COc1cccc2c1c(O)c(C(=O)N(C)c1ccc(C(F)(F)F)cc1)c(=O)n2C`, the Potency entry in experiment [1], in experiment [2], in [5] and in experiment [3] was “inactive” each time.

`COc1cnc(-c2ccc(Cn3c(CC(C)(C)C(=O)O)c(SC(C)(C)C)c4cc(OC[C@@H]5Cc6ccccc6N5C(C)=O)ccc43)cc2)nc1`: the Potency entry in experiment [1] and in experiment [2] was “inactive” throughout. Besides, in experiment [4], the Potency was 12 µM (active). Moreover, the activity in [6] is -6.21%; in experiment [8], -11.1%; in [9], -8.45%. In addition, the activity change, negative = inhibition in experiment [7] is -3.63%.

Regarding `Fc1ccc(-c2c3cccc(C(F)(F)F)c3nn2Cc2ccc(F)cc2Cl)cc1`, the Potency result in [1], in experiment [2], in experiment [5] and in experiment [3] was “inactive” each time.

For the molecule `CC(CNS(=O)(=O)C(C)C)c1ccc(-c2ccc(C#N)cc2)cc1` (configuration not stated), the Potency result in experiment [1], in experiment [2] and in experiment [4] was “inactive” each time. Further, in [3], the Potency is 8.17 µM (active).

As to `FC(F)(F)c1nnc2c(Sc3ccccc3)nc3ccc(Cl)cc3n12`, the Potency entry in experiment [1] and in experiment [2] was “inactive” each time. For the same molecule, the Potency in experiment [5] was 4.09 µM (active); in experiment [3], 3.65 µM (active).

Take `Cc1cccc(-c2nn3c(c2-c2ccnc4ccc(C(N)=O)cc24)CCC3)n1`: the Potency result in experiment [1], in experiment [2], in experiment [5] and in [3] was “inactive” each time.

On to `FC(F)(F)Oc1ccc(-c2ccc3nnc(C(F)(F)F)n3c2)cc1`, for which the Potency result in experiment [1], in experiment [2], in [5] and in experiment [3] was “inactive” each time.

For the molecule `COc1cc(Nc2nc3c(s2)CCCC3c2ccccc2)ccc1-n1cnc(C)c1` (configuration not stated), the Potency result in experiment [1] is “inactive”. Further, in experiment [2], the Potency was 0.275 µM (active). Further, the activity change, negative = viability loss in experiment [5] is -1.48% [at 9.23 µM] (inactive). Besides, the outcome in experiment [3] was “inactive [at 9.23 µM]”.

On to `CC1(C)CC=C(c2cnc3ccccc3c2)c2cc(C(=O)Nc3ccc(C(=O)O)cc3)ccc21`, for which the Potency entry in experiment [1] was “inactive”. Also, the Potency in [4] is 21.3 µM (active).

Turning to `CCc1nn(CCO)c(CC)c1Oc1cc(C#N)cc(C#N)c1`, the Potency entry in [1], in [2], in [5] and in experiment [3] was “inactive” in each case.

Regarding `Cn1c2ccc(NC(=O)c3ccccc3)cc2c(=O)n2nc(C(=O)O)cc12`, the Potency result in [1], in experiment [2], in experiment [4], in [5] and in experiment [3] was “inactive” throughout.

For the molecule `NC(N)=NCCC[C@H](NC(=O)c1sccc1NS(=O)(=O)c1cccc2nsnc12)C(=O)O`, the Potency entry in experiment [1], in experiment [2] and in experiment [5] was “inactive” each time.

In the case of `NCCCCN(Cc1nc2ccccc2[nH]1)[C@H]1CCCc2cccnc21`, the Potency result in experiment [1] was “inactive”. Moreover, the Potency in experiment [4] was 6.74 µM (active).
